These results are taken from PubChem BioAssay AID624483 (NMMLSC, 2012).

The whole screen tested about 360,000 compounds, of which about 11,000 (3.1%) were called active. Inconclusive results (about 2%) are left out. The sample as a whole holds a higher share of actives than the screen did. Unmarked numbers belong to inactive results. Cut-off read from the data, not from the text of the source: active = fluorescence intensity above about 16000; inconclusive = no clear call, values can overlap the other calls; inactive = below that.

A short description of the experiment: compound fluorescence in toxin protease inhibitor counterscreen, primary screen, artefact control for toxin protease inhibitor project, biochemical, multiplex microsphere, HTS (AID 624483). Conditions: compound autofluorescence counterscreen, microsphere flow cytometry; stronger effect = higher value. (The purpose of a counterscreen is to sort out artefacts and off-target activity.)
As to `O=C(C1CC(=O)N(C2CCCC2)C1)N1CCC2(CC1)OCCO2` (stereo unspecified), the fluorescence intensity is 21300 (active).

For `O=C(Nc1ccccc1N1CCN(C(=O)c2ccccc2)CC1)c1ccco1`, the fluorescence intensity was 3700.

Turning to `CCN(c1ccccc1)S(=O)(=O)c1ccc(N)cc1`, the fluorescence intensity was 5250.

On to `COc1ccc(C(=O)CC(=O)c2ccc(C)cc2)c(O)c1`, for which the fluorescence intensity was 4090.

For `Cc1[nH]c2ccccc2c1C(=O)CSCC(=O)O`, the fluorescence intensity is 23600 (active).

In the case of `Cc1noc(C)c1C(=O)OCC(=O)/C=C1\N(C)c2ccccc2C1(C)C`, the fluorescence intensity is 23200 (active).

Turning to `COc1ccccc1N1CCN(C(=O)c2cc(-c3ccc(Cl)c(Cl)c3)on2)CC1`, the fluorescence intensity was 16600 (active).

In the case of `CCOC(=O)c1c(C)c(C(=O)NCCc2ccc(S(N)(=O)=O)cc2)c(C)n1CC`, the fluorescence intensity was 22600 (active).

In the case of `Cc1ccc(C)c(NS(=O)(=O)c2cc(Br)cnc2N)c1`, the fluorescence intensity is 2420.

Turning to `COc1ccc(N2CC(C)Cn3c2nc2c3c(=O)n(Cc3ccccc3F)c(=O)n2C)c(OC)c1` (stereo unspecified), the fluorescence intensity was 5760.

For the compound `CCCCN(C1CCS(=O)(=O)C1)S(=O)(=O)c1ccc(C(C)C)cc1` (stereo unspecified), the fluorescence intensity is 5460.

For the compound `Cc1nc(SC(C)C)[nH]c(=O)c1Cc1ccccc1`, the fluorescence intensity was 23800 (active).

Consider `CS(=O)(=O)N1CCN(C(=O)c2cc3ccccc3oc2=O)CC1`, for which the fluorescence intensity is 20900 (active).

For the compound `CC1CCN(Cc2nc3c(c(=O)n(C)c(=O)n3C)n2CCc2ccccc2)CC1`, the fluorescence intensity is 3630.

Turning to `CSc1ncccc1C(=O)Nc1cccc(S(=O)(=O)N2CCOCC2)c1`, the fluorescence intensity was 4320.

On to `CCc1c(O)nc(SCC(=O)Nc2ccccc2)n(C(C)CC)c1=O` (stereo unspecified), for which the fluorescence intensity is 9640.

Turning to `CC(C)(C)c1nnc(N/N=C/c2ccc(O)cc2)n(N)c1=O`, the fluorescence intensity was 9530.

Regarding `O=C(OCC(=O)N1CCCCCC1)c1ccc(Cl)nc1`, the fluorescence intensity is 3860.

Consider `O=C(c1cccc(F)c1)N1CCN(c2ccc([N+](=O)[O-])c3cccnc23)CC1`, for which the fluorescence intensity is 3360.

As for `Cc1ccn(-c2cccc(-n3ccc(C)n3)n2)n1`, the fluorescence intensity is 2160.

In the case of `O=C(NCc1ccc(F)cc1)c1cc(C2CCCCN2C(=O)c2ccccn2)on1` (stereo unspecified), the fluorescence intensity was 4420.

Regarding `CC(C)(C)NC(=O)CN(Cc1cccs1)C(=O)CNS(=O)(=O)c1ccccc1`, the fluorescence intensity is 22000 (active).

As for `CCC(=NCc1ccco1)c1c(O)n(Cc2ccccc2)c(=O)[nH]c1=O`, the fluorescence intensity was 16900 (active).

With `CCCc1cc(=S)n2c([nH]c3ccccc32)c1C#N`, the fluorescence intensity was 3240.

Turning to `Nc1c(NCCc2ccccc2)c2ccccc2oc1=O`, the fluorescence intensity was 3190.

For the compound `C[C@H](CO)N1C[C@H](C)[C@@H](CN(C)Cc2ccc(-c3ccccc3)cc2)Oc2ccc(NC(=O)Cn3cnnn3)cc2C1=O`, the fluorescence intensity was 3780.

As to `CCOC(=O)CSc1nnc(CNC(=O)c2cccs2)n1-c1cc(OC)ccc1OC`, the fluorescence intensity is 9680.

With `Cc1cc(NC(=O)Nc2ccc(Cl)cc2)n(-c2ccccc2)n1`, the fluorescence intensity is 5820.

In the case of `Cc1ccccc1S(=O)(=O)NC(=O)C1(C)CCN1C(=O)C1(c2ccccc2)CCCC1` (stereo unspecified), the fluorescence intensity was 2830.

In the case of `O=C(c1ccc(Cl)cc1)c1ccc(OCC(O)CN2CCCCC2)cc1` (stereo unspecified), the fluorescence intensity is 4210.

For `COC(=O)c1nc(NC(=O)c2ccc(Cl)cc2)n[nH]1`, the fluorescence intensity is 12500.

Take `CCCCN(C=O)c1c(CC)nc2c(OCCC3CCCCC3)cccn12`: the fluorescence intensity is 3460.

As for `COc1ccc(Cl)cc1NC(=O)CN(C)Cc1ccc(OC)c(OC)c1`, the fluorescence intensity was 4460.

For the compound `O=C(O)c1ccccc1-c1cccc2nncn12`, the fluorescence intensity is 3820.

Take `CCOc1ccc(C(=O)Nc2ccc(S(=O)(=O)Nc3cc(C)on3)cc2)cc1`: the fluorescence intensity is 3660.

Consider `O=S(=O)(NC1CCCCC1N1CCCCC1)c1ccc(Cl)cc1` (stereo unspecified), for which the fluorescence intensity is 5790.

Consider `COc1ccc(-c2cnc3c(c2)C(=O)N([C@H](C)CO)C[C@@H](C)[C@H](CN(C)Cc2ccccc2)O3)cc1`, for which the fluorescence intensity was 3700.

With `Cc1c(C=O)c2ccccc2n1CC(=O)O`, the fluorescence intensity is 4440.

`c1ccc(CSc2nnc(-c3ccco3)c(-c3ccco3)n2)cc1`: the fluorescence intensity was 20900 (active).

For the compound `Cc1ccc(-c2noc(CSc3nnc(-c4ccncc4)n3-c3ccc(F)cc3)n2)cc1`, the fluorescence intensity was 21100 (active).

Turning to `O=C1C(Cl)=C(N2CCOCC2)C(=O)N1c1ccccc1`, the fluorescence intensity is 5720.

With `CCOc1ccc2sc(NS(=O)(=O)c3ccc(N)cc3)nc2c1`, the fluorescence intensity is 3350.

In the case of `Cc1cccc(C(=O)OCC(=O)Nc2sccc2C(N)=O)c1C`, the fluorescence intensity is 3570.

For `Cc1ccc(S(=O)(=O)N(CC(=O)NCCSC2CCCCC2)c2ccccc2F)cc1`, the fluorescence intensity is 7650.

Turning to `CC(C)C(=O)N1c2ccccc2NC2=C(C(=O)CCC2)C1c1ccc(N(C)C)cc1` (stereo unspecified), the fluorescence intensity is 3590.

For the compound `CC(C)COP(=O)(c1ccc(N(C)C)cc1)C(Nc1ccccc1)c1cccnc1` (stereo unspecified), the fluorescence intensity was 2300.

With `CC1=C(C(=O)N(C)C)CC(CC(=O)NCCN2CCOCC2)C(=O)N1Cc1ccccc1` (stereo unspecified), the fluorescence intensity is 3750.

Take `Cc1ccc2nc(-c3ccccc3)c(CC3CCCCC3)n2c1`: the fluorescence intensity was 8550.

Turning to `CC(C)C1C(=O)N(Cc2cn(CCC3OCCO3)nn2)CCS(=O)(=O)N1Cc1ccc(-c2ccccc2C(F)(F)F)cc1` (stereo unspecified), the fluorescence intensity was 5850.

Regarding `Cc1cc(C(F)(F)F)nc(SCC(=O)Nc2nccs2)n1`, the fluorescence intensity is 4960.

For the compound `O=C(Nc1ccc(N2CCOCC2)cc1)c1cccc2c(-c3ccc(F)c(F)c3)coc12`, the fluorescence intensity was 3990.

For the compound `CCOC(=O)CN1C(=O)C(=O)c2cc(C)ccc21`, the fluorescence intensity is 3160.

As for `CC(=O)NC1CCN(CC(=O)Nc2nccs2)CC1`, the fluorescence intensity was 3460.

On to `CCOC(=O)c1cc2cc(OC)ccc2n1C1CCN(C)CC1`, for which the fluorescence intensity is 5150.

For the compound `O=C(COc1ccc(-c2ccccc2)cc1)NN=C1CCCC1`, the fluorescence intensity is 4340.

With `CC(C)CC1C(=O)N(Cc2cn(Cc3ccco3)nn2)CCS(=O)(=O)N1Cc1ccc(-c2ccc(Cl)c(Cl)c2)cc1` (stereo unspecified), the fluorescence intensity was 3840.

In the case of `CCc1ccc(C(=O)COC(=O)c2ccco2)cc1`, the fluorescence intensity is 5070.

`Brc1ccc(-c2nnc(-c3ccccc3)o2)o1`: the fluorescence intensity was 24200 (active).

Turning to `COc1ccc(-c2cc(NC=O)c3ncc(-c4ccccc4)n3c2)cc1OC`, the fluorescence intensity was 4190.

Regarding `O=C(CN1CCN(C(=O)c2ccco2)CC1)Nc1ccc2c(c1)OCO2`, the fluorescence intensity was 2540.

`CCc1nc2c(OCc3ccccc3)cccn2c1N(C)C(=O)c1ccco1`: the fluorescence intensity is 2960.
